Rows were chosen to be rich in hits. Some 27% of all compounds tested hit in one or more screens of this group.
CYP2C19 inhib: blockers of cytochrome P450 2C19 activity – biochemical, luminescence, ADME assay, primary screen. 96,000 tested, 21% active. AID 778, 2007. inhibition, % at 5 µM. P33261. CYP2C19 Supersomes, luciferin-H EGE luminescence, 30 min;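 active = CYP2C19 inhibition above a set limit at 5 µM in the primary screen, cut at about 50% in these data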;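 note: plate controls were negative control wells for no effect and 2.5 mM tranylcypromine positive control for full effect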
sEH act: soluble epoxide hydrolase activators, primary screen, biochemical, human sEH. Bifunctional epoxide hydrolase 2 (Homo sapiens), P34913. purified human sEH enzymatic activity, activator screen. activation, % at 2 µM. 91,000 tested, 0.04% active. AID 717, 2007; in the data active = activation above about 37%
CYP2C19 act: human CYP2C19 activators, primary screen, biochemical, luminescence | activation factor at 5 µM | Cytochrome P450 2C19 (Homo sapiens), P33261 | 96,000 tested, under 10 active | recombinant CYP2C19, luciferin-H EGE luminescence; active compounds read high; 0 = fully inhibited enzyme, 1 = untreated enzyme;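 active = activation factor of at least 2 at 5 µM in the primary screen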;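 note: 0 = wells with 2.5 mM tranylcypromine and 1 = vehicle-only wells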
sEH inhibitor: soluble epoxide hydrolase inhibitors, primary screen, biochemical, human sEH. recombinant human sEH enzymatic activity assay. inhibition, % at 2 µM. 91,000 tested, 0.34% active. AID 707, 2007; in the data active = inhibition above about 80%
CYP2C9 inhib: blockers of cytochrome P450 2C9 activity – biochemical, luminescence, ADME assay, primary screen; CYP2C9 Supersomes, luciferin-H conversion; 96,000 tested, 20% active; inhibition, % at 5 µM;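 active = blocking of liver enzyme CYP2C9 beyond about 50% at 5 µM, limit read from the data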
Target sequence (P11712 whole entry, looked up): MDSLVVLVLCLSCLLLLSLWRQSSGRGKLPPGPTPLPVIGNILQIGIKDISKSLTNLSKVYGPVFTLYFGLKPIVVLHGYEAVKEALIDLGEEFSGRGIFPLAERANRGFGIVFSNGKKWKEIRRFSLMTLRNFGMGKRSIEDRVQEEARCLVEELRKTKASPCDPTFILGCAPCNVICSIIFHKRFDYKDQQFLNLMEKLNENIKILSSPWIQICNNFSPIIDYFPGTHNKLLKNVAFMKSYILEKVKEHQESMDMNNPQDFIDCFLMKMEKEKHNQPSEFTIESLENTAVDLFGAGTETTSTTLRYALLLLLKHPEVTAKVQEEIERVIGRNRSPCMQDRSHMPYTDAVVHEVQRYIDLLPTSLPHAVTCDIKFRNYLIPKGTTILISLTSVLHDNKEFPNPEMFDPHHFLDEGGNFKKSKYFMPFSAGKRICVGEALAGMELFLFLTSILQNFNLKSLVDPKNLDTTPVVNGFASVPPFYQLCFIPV
CYP2C9 act: human CYP2C9 activators, primary screen, biochemical, luminescence; activation factor at 5 µM; AID 1024, 2008; 96,000 tested, 1.4% active; recombinant CYP2C9, luciferin-H conversion; active compounds read high; factor 1 = untreated enzyme, 0 = blocked; Cytochrome P450 2C9 (Homo sapiens), P11712;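 active = activation factor of 2 or more for CYP2C9 at a 5 µM dose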;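 note: 0 = sulfaphenazole-blocked wells and 1 = vehicle-only wells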
Numbers without * were called inactive; · = no result shown.

SMILES	CYP2C19 inhib	sEH act	CYP2C19 act	sEH inhibitor	CYP2C9 inhib	CYP2C9 act
CCC1CCCCN1C(=O)CSc1nnc(-c2cccc(Cl)c2)o1 (stereo not given)	98*	·	0	·	-128	2.3*
O=C(CSc1ccc(Cl)cc1)N1CCN(c2c(Cl)cccc2[N+](=O)[O-])CC1	35	9	0.7	-4	71*	0.3
CSc1nc(N)nc(SC2C=CCCC2)c1C#N (stereo not given)	14	-9	0.9	12	21	0.8
COc1ccc(NC(=O)c2ccccc2NS(C)(=O)=O)cc1OC	1	-5	1	7	57*	0.4
COc1ccc(NC(=O)c2ccco2)cc1NC(=O)c1ccco1	-1	·	1	·	6	0.9
O=C(c1ccc(C(F)(F)F)cc1)c1c[nH]c(C(=O)NCCCn2ccnc2)c1	95*	-12	0	17	88*	0.1
CC(C)C[C@H](NC(=O)OC(C)(C)C)c1nnc(SCc2cccc(F)c2)o1	35	-3	0.7	3	8	0.9
COc1ccc(S(=O)(=O)Cc2ccccc2)cc1N	62*	·	0.4	·	-120	2.2*
CCC(C(=O)NC1CCCC1)N(Cc1cccs1)C(=O)Cn1nnc(-c2ccc(OC)c(OC)c2)n1 (stereo not given)	·	-3	·	6	·	·
Cc1cc(NC(=O)COc2cccc(C)c2C)no1	20	1	0.8	-1	27	0.7
Cc1nn(-c2ccccc2)c(C)c1/C=N/NC(=O)CSc1nc2ccccc2c(=O)n1-c1ccc(Br)cc1	32	1	0.7	2	51*	0.5
O=C(CCn1c(=O)oc2ccccc21)N1CCc2ccccc21	-2	·	1	·	4	1
CO/N=C/c1ccc(Sc2ccccc2N)c([N+](=O)[O-])c1	74*	-6	0.3	7	69*	0.3
CCN1C=C(C(=O)OC)C(c2cccc(C)c2)C(C(=O)OC)=C1	70*	·	0.3	·	74*	0.3
COC(=O)c1ccc(S(=O)(=O)N2CCCC2)o1	-7	-2	1.1	2	-4	1
COc1ccccc1NC(=O)C(C)NS(=O)(=O)c1ccccc1 (stereo not given)	51*	7	0.5	-4	-175	2.7*
C/C(CC(=O)Nc1ccc(Cl)c(Cl)c1)=N\NC(N)=S	72*	-15	0.3	14	29	0.7
CC1CCN(CCc2nc3cc(NC(=O)NC4CCCCC4)ccc3n2C)CC1	10	-56	0.9	57	5	0.9
Clc1ccc(-n2nnnc2-c2ccccc2)cc1Cl	95*	·	0	·	32	0.7
COc1cc(C(=O)NCCC(=O)NCCN2CCOCC2)cc(OC)c1OC	-12	-8	1.1	6	-1	1
Cc1cc2sc(C(=O)O)c(C)c2s1	·	5	·	-5	·	·
C=CCOc1ccc2ccccc2c1CNc1ncn[nH]1	84*	-2	0.2	5	62*	0.4
c1ccc(CN2CCN(c3ncnc4c3[nH]c3ccccc34)CC2)cc1	54*	-17	0.5	18	55*	0.5
Cc1ccc(-n2ncc3c(=O)n(CC(=O)NCC4CCCO4)cnc32)cc1 (stereo not given)	-6	-9	1.1	9	-4	1
CC1CCN(c2oc(Cc3cccc4ccccc34)nc2C#N)CC1	93*	-13	0.1	14	76*	0.2
SMILES	CYP2C19 inhib	sEH act	CYP2C19 act	sEH inhibitor	CYP2C9 inhib	CYP2C9 act
O=C(Nc1nccs1)c1cn(-c2ccccc2)nc1-c1ccccc1	21	-6	0.8	6	62*	0.4
O=C(O)c1ccc2c(c1)C(=O)N(C(Cc1ccc(O)cc1)C(=O)O)C2=O (stereo not given)	2	6	1	-4	-4	1
CCOC(=O)C1=C(C)SC2=NS(=O)(=O)CCN21	40	·	0.6	·	-2	1
Cc1ccc(C(=O)COC(=O)C2CC(=O)N(c3nc(-c4ccccc4)cs3)C2)cc1 (stereo not given)	71*	3	0.3	-2	79*	0.2
O=C(CCCn1c(=S)[nH]c2ccc(Br)cc2c1=O)NCC1CCCO1 (stereo not given)	14	-13	0.9	13	-38	1.4
COc1ccc(C2/C(=C(\O)c3cccc(OC)c3)C(=O)C(=O)N2c2ccccn2)cc1 (stereo not given)	29	18	0.7	-18	69*	0.3
O=C(OCC(=O)N1CCN(c2ccccc2)CC1)c1ccc2ccccc2n1	-1	·	1	·	-130	2.3*
Cc1ccc(S(=O)(=O)/N=C(\Sc2ccccc2)c2ccccc2)cc1	34	·	0.7	·	62*	0.4
Cc1cc(C)c(OCCCCNCc2ccccc2)c(Cl)c1	43	-14	0.6	13	22	0.8
O=C(O)CCC(=O)NCc1ccc(F)cc1	8	3	0.9	-3	49	0.5
O=C(c1ccc(Cl)cc1)N1CCC(O)(CSc2ccccc2)CC1	54*	·	0.5	·	40	0.6
O=C(Nc1ccc(S(=O)(=O)N2CCCCC2)cc1)c1ccccc1Cl	22	-20	0.8	18	33	0.7
CCC(C)C(=O)N1CCCC(c2nc(-c3cccs3)no2)C1 (stereo not given)	14	1	0.9	1	-7	1.1
COc1ccc(-n2c(COc3ccc4ccccc4c3)nnc2SCC(=O)NCc2ccco2)cc1	46	-6	0.5	7	52*	0.5
O=C(Nc1ccc(Oc2ccc3ccccc3c2)cc1)c1ccco1	19	-8	0.8	8	-17	1.2
O=C(c1ccccc1Oc1ccccc1)N1CCN(c2ccccc2)CC1	96*	-4	0	4	98*	0
COc1cc(NC(=O)C2CCCN(S(=O)(=O)c3cnc[nH]3)C2)cc(OC)c1 (stereo not given)	44	12	0.6	-11	88*	0.1
CCOC(=O)c1c(C)[nH]c(=S)c(C#N)c1-c1ccc(OC)cc1	39	10	0.6	-6	78*	0.2
O=C(NCCC(c1ccccc1)c1ccccc1)c1ccc(Br)o1	67*	-97	0.3	97*	74*	0.3
O=C(CSc1nc2sc3c(c2c(=O)n1-c1ccccc1)CCCC3)NCc1ccco1	-8	0	1.1	0	-10	1.1

Bioassay records (PubChem)
